# In PubChem BioAssay (NCI):
# This is part of a sample that, as a whole, favours compounds with a hit. Of some 83,000 tested, about 20% had one in any assay.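 Note: values are percent growth. 100 is the growth of untreated cells, values between 100 and 0 indicate rising inhibition; between -100 and 0 indicates cell death.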 Unmarked numbers belong to inactive results. Active and inactive are the calls of the source. Rule for the calls: active = growth percent below 10; inactive = the rest.
# System: HL-60(TB) leukemia
# Assay: NCI-60 one-dose screen, 48 h (100 = growth as untreated, 0 = no growth, -100 = all killed)
# Conditions: 10 µM unless noted
row,SMILES,growth
1,CC(C)(C)CC(C)(C)Cc1ccc(OCCOCC[N+](C)(C)Cc2ccccc2)cc1,-52.6% (active)
2,Cc1ccc(C(=O)/C(=C\c2ccc([N+](=O)[O-])cc2)S(=O)Cc2ccc(Cl)cc2)cc1 (stereo not given),33.9%
3,COc1cc2cc3c(nc2cc1OC)CCN3Cc1ccc(NC(=O)c2ccc(Cl)c(C(F)(F)F)c2)cc1,99.5%
4,C[C@H]1C=C(C[C@@H](O)CCCCCCCCCC[C@@H](O)[C@H]2CCC(=O)O2)C(=O)O1,102%
5,CCn1cc(C(=O)NNC(=S)Nc2ccc(C)cc2)c(=O)c2ccc(C)nc21,94.5%
6,O=C1c2ccccc2C2N1CCC1CCc3ccccc3N12 (stereo not given),104%
7,Cc1c(O)cc(-c2cnc(N/N=C/c3ccccc3)s2)c(O)c1C,19.1%
8,CCCCCCCC/C=C/CCCCCCCC1=NC(C)(C)CN1c1ccccc1,70%
9,Cc1cc(N2CCOCC2)nc(NCc2cc(Nc3ccnc4cc(Cl)ccc34)ccc2F)n1,-54.2% (active)
10,O=C1Nc2ccc(Cl)cc2[C@@](C#CC2CC2)(C(F)(F)F)O1,96.5%
11,N=C(N)c1ccc(-c2ccc(-c3cccs3)s2)cc1F,-47.8% (active)
12,Cc1c(Cl)c(C)c(Cc2c(C)c(Cl)c(C)c(Cl)c2O)c(O)c1Cl,10.3%
13,COc1ccc(-c2cc(=O)c3c(OC)c4ccoc4cc3o2)cc1,117%
14,C=C(C(=O)c1ccccc1)C(NC(C)(C)C)c1ccccc1 (stereo not given),-14.7% (active)
15,COc1ccc(OC)c(C(=O)Nc2cccc(-c3cc(=O)c4ccccc4o3)c2)c1,89.4%
